# KCNH2 WT inh – inhibitors of human wildtype KCNH2 potassium channel. 0.37% of 340,000 active. U2OS, BacMam KCNH2, thallium flux FluxOr; active compounds read low. activity change, % at 1.84 µM;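 active = maximum activity change below -70%; inconclusive = maximum activity change between -70% and -50%; inactive = maximum activity change above -50%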; also: % is scaled to controls: 0 for no effect and ±100 for the full control effect
# Target sequence (Q12809 whole entry, looked up): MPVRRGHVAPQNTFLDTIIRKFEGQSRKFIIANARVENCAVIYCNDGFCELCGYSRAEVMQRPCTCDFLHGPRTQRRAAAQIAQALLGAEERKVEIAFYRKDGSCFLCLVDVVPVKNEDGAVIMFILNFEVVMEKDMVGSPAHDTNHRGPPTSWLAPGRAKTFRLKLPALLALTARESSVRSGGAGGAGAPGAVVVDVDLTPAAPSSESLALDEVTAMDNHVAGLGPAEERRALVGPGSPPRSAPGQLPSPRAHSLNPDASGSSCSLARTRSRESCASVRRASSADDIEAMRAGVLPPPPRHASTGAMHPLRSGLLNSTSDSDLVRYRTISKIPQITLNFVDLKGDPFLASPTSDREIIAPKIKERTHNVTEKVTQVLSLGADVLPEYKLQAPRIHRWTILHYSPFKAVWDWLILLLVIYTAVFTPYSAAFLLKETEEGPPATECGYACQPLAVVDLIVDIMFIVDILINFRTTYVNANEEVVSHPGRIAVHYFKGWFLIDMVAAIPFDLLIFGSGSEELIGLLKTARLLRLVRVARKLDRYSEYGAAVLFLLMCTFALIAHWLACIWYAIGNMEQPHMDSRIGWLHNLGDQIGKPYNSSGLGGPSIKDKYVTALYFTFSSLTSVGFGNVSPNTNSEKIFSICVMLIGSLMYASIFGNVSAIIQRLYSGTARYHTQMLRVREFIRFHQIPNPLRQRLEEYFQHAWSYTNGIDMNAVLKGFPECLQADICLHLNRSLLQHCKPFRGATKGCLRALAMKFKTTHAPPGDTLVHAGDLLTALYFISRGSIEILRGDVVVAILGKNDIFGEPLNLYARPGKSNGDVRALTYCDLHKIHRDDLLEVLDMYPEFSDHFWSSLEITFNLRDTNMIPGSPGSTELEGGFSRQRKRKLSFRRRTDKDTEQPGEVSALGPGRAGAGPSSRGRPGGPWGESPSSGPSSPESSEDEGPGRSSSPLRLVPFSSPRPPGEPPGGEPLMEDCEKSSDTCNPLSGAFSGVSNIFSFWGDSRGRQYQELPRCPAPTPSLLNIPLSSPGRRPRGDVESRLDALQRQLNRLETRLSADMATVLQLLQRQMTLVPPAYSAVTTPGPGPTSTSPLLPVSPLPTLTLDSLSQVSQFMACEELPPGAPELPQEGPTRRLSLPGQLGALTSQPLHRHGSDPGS
#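 U2OS cells transduced with wild-type KCNH2 virus are loaded with FluxOr dye for 45 min, and thallium flux is measured in kinetic reads before and after stimulation buffer. Rate constants are normalized to DMSO controls.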
# KCNH2 3.1 inh – inhibitors of human KCNH2 3.1 potassium channel isoform; activity change, % (tested at about 1.8 µM); U2OS KCNH2 3.1, thallium flux FluxOr; active compounds read low; 0.95% of 340,000 active;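 active = maximum activity change below -70%; inconclusive = maximum activity change from -70% to -50%; inactive = maximum activity change above -50%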;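 also: thallium influx rate constant from kinetic fluorescence after stimulation buffer; % is scaled to controls: 0 for no effect and ±100 for the full control effect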
#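 Measured as rate of thallium-driven FluxOr signal in transduced U2OS cells carrying the 3.1 channel, read kinetically for 2 min upon stimulation; values are rate constants scaled to DMSO control wells.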
# gsp antag – antagonizes gsp, the McCune-Albright syndrome mutation | Potency, µM (series often up to 76.9 µM), without a hit: at the top dose activity change, negative = inhibition, most hits filed as inhibitors | 0.4% of 340,000 active | gsp-mutant cells, cAMP HTRF, 30 min; calls by dose curve; cell line not stated here;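 also: intracellular cAMP measured with PDE inhibitor Ro 20-1724 present during compound exposure; potency is read from the fitted curve at half-maximal effect; % is scaled to controls: 0 for no effect and ±100 for the full control effect; nearly all actives have a fitted effect of over 65% in size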
#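 Measurement of cellular cAMP by homogeneous time-resolved fluorescence following a 30 min compound exposure at 37C. The PDE inhibitor […] was present throughout; the assay buffer was DPBS with 0.05% BSA and 0.005% Tween 20.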
# pAkt inh – Akt phosphorylation inhibition | Neuro2A IGF-stimulated pAkt S473 HTRF, 20 min; active compounds read low | activity change, % for hits at 50 µM | 0.32% of 360,000 active | AID 651550; in the data active = activity change below about -80%; inconclusive = mostly about -51% to -80%; also: % is scaled to controls: 0 for no effect and ±100 for the full control effect
#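 Neuro2A cells in DMEM with 0.5% FBS, overnight at 37 deg C, given compound at single 50 µM final, then IGF (6 nM final) for 20 min at 37 deg C. Lysed; phospho-Akt Ser473 by HTRF after 24 h, 665/615 ratio.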
# gsp ag – agonists of gsp mutant (McCune-Albright syndrome). gsp mutant cells, cAMP HTRF, 30 min. Potency, µM (highest dose often 76.9 µM), without a hit: at the top dose activation (cAMP increase), hits mostly activators. 0.13% of 340,000 active. AID 624287; active = well fitted activation curve with a large enough effect; inconclusive = small, poorly fitted or top-dose-only effect, or another doubt; inactive = no such curve, though single readings can be large or run the other way; cell line not stated here;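 also: phosphodiesterase inhibitor Ro 20-1724 added with compounds to block cAMP breakdown; potency is read from the fitted curve at half-maximal effect; nearly all actives have a fitted effect of over 60% in size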
#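 Cells in DMEM/10% FBS with G418 were pretreated with compounds in DMSO plus […] (300 uM stock) for 30 min at 37C. cAMP was measured by HTRF (cAMP-d2 plus anti-cAMP antibody-K) after 30 min at room temperature.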
# Glioma ERSR ind – ER stress response induction in glioma. U87-MG GRP78 promoter luciferase reporter, 16 h. Potency, µM, without a hit: at the highest dose activation, actives largely listed as activators. 0.02% of 420,000 active. AID 602332; active = well fitted activation curve with a large enough effect; inconclusive = small, poorly fitted or top-dose-only effect; inactive = no such curve, though single readings can be large or run the other way; also: potency is read from the fitted curve at half-maximal effect; series mostly up to about 76 µM; % of control where 0% means no effect; nearly all actives have a fitted effect of over 35% in size
#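 Stably transfected U87-MG human glioma cells carrying a GRP78-based luminescent sensor were seeded at 1000 cells/well, pin-dosed with compounds and incubated 16 h. Luciferase reagent was then added, and end-point luminescence was read after 10 min at room temperature.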
# Numbers without * were called inactive; i = inactive; ? = inconclusive; . = not tested or not shown; [ ] = remark or other dose. Most compounds without a hit are left out; they make up all but 1.6% or so of the library.
SMILES,KCNH2 WT inh,KCNH2 3.1 inh,gsp antag,pAkt inh,gsp ag,Glioma ERSR ind
CCOc1ccccc1CN1CCNC(=O)C1CC(=O)N(C)Cc1nonc1C (stereo not given),-12.5,-8.8,3.8%,i,-55.5%[15.4 µM],-5.5%
Cn1c(SCC2CCCO2)nnc1C1CCN(Cc2ccco2)CC1 (stereo not given),.,.,.,.,.,-4.5%
COc1ccc([C@H]2C[C@H](n3cc(C4CC4)nn3)[C@@H](O)CN2CC2CCCCC2)cc1,1.4,-84.3*,.,i,-59.3%,1.4%
CCN(CC)S(=O)(=O)c1ccc(-c2nnc(SCC(=O)N3c4ccccc4CC3C)o2)cc1 (stereo not given),9.4,15.4,?,?,0.3%,-1.5%
O=C(Nc1cccc(F)c1)N1CCC(n2c(=O)[nH]c3ccccc32)CC1,-228.4*,-193.2*,-1.7%,i,-17.5%[15.4 µM],-1.3%
CCN(CC)C1=CC2=CC(=C(C#N)C#N)CCC2CC1 (stereo not given),-49.7,-96.6*,-20.1%,i,-4.9%[15.4 µM],-4.5%
CC(OC(=O)C1CC1)C(=O)Nc1cccc(S(=O)(=O)N2CCOCC2)c1 (stereo not given),12.3,-133.7*,-1.4%,i,-0.8%[15.4 µM],-4.5%
O=C(CCC1CCN(C(=O)c2cc(C(F)(F)F)ccc2Cl)CC1)NC1CC1,5.0,-115.5*,3.8%,i,0.5%,-4.4%
Cn1c(=O)c2c(nc(Br)n2Cc2ccccc2Cl)n(C)c1=O,1.3,-88.3*,10.7%,i,?,-6.2%
O=C(Nc1cccc2c(=O)cc(-c3nn[nH]n3)oc12)c1ccc(OCCCCc2ccccc2)cc1,.,.,.,.,.,-3.4%
Cc1ccc(C(=O)Nc2ccccc2C(=O)O)cc1S(=O)(=O)Nc1ccccc1,-6.5,-2.8,?,i,-31.5%,-2.0%
Cc1nc(NC(=O)CSc2nnc(C3CC3)n2C)sc1C,-253.6*,7.4,-18.3%,i,6.2%[15.4 µM],1.2%
Cc1cccc(N2CCN(CC(O)COc3ccc(Cl)cc3)CC2)c1 (stereo not given),4.0,-79.2*,4.1%,i,-3.6%,0.7%
Cc1ncc(CN2CCN(Cc3ccccc3)C(CCO)C2)s1 (stereo not given),-4.7,-6.8,9.8%,i,?,-4.6%
O=C(NCC1Cc2cccc(-c3cncnc3)c2O1)C1CC1 (stereo not given),.,.,.,.,.,-2.6%
COC(=O)[C@]12CCC(C)(C)C[C@@H]1[C@@H]1C(=O)C=C3[C@@]4(C)C=C(C#N)C(=O)C(C)(C)[C@@H]4CC[C@@]3(C)[C@]1(C)CC2,.,.,.,.,.,-11.2%
COc1cc(-n2c(C)nc3cc(C(=O)NCC4CCCO4)ccc32)cc(OC)c1OC (stereo not given),-9.7,-7.4,14.1%,i,?,-2.5%
Cn1c(=O)c2c(nc(N3CCCC3)n2C)n(C)c1=O,2.3,-4.1,-5.3%,i,20µM*,-1.9%
O=C(Nc1ccc([N+](=O)[O-])cn1)c1cc(-c2cccc(Br)c2)nc2ccccc12,-7.2,-80.7*,7.7%,i,-6.1%[15.4 µM],-1.9%
Oc1ccccc1-c1nc(N2CCCC2)c2ccccc2n1,1.0,2.3,-10.9%,-145.1%*,?,0.2%
COc1ccccc1CNC(=O)c1cnn(-c2nccc(-c3cccs3)n2)c1C,.,.,.,.,.,-2.4%
CCCN1CCC(N(CCc2ccccc2)Cc2ccccc2)CC1,-20.2,-75.2*,16.9%,i,-10.9%,-2.4%
CCSc1nnc(-c2cnn(-c3ccccc3)c2-n2cccc2)n1C,4.0,-19.1,5.1%,-114.8%*,18.0%,-1.9%
OCCC1CN(Cc2cccn2-c2nccs2)CCN1Cc1ccc(F)c(F)c1 (stereo not given),-46.6,-84.6*,-1.1%,i,-9.1%[15.4 µM],-5.5%
C/C=C/c1ccc(OCC(O)CN2CCCCC2CC)c(OC)c1 (stereo not given),21.7,-24.2,0.9%,i,16.5%[15.4 µM],-0.8%
N#Cc1ccccc1OCCCN1CCC(Cc2ccccc2)CC1,-89.6*,-96.5*,4.7%,i,14.6%,-0.3%
CC(CSC(=O)c1ccccc1)C(=O)N1CC(Sc2ccccc2)CC1C(=O)O (stereo not given),.,.,.,.,.,-3.2%
